Inconclusive results are not listed. Values without a mark were called inactive. Calls of active or inactive are those of the source. The call rests on the fitted dose curve.
Assay: qHTS for Inhibitors of Cell Surface uPA Generation: Wild-type Protective Antigen (WT-PrAg) Counterscreen for Cherry-picked Compounds; on activity (protection): 0% is about no effect
Details: cells, WT protective antigen toxicity counterscreen; series mostly up to 115 µM; activity (protection): at the top concentration
Potency means the concentration at half of the fitted maximal effect.

| Compound | activity (protection) | Potency |
| --- | --- | --- |
| COc1ccc(N2CCN(C(=O)COc3ccc4c(C)c(C)c(=O)oc4c3C)CC2)cc1 | -1.1% | – |
| O=C(NCCCn1cccn1)C1CCC(=O)N(Cc2ccccc2F)C1 (configuration not stated) | -0.576% | – |
| CCOC(=O)Oc1c(OC)cc(C(=O)O[C@@H]2C[C@@H]3CN4CCc5c([nH]c6cc(OC)ccc56)[C@H]4C[C@@H]3[C@H](C(=O)OC)[C@H]2OC)cc1OC | -0.0981% | – |
| CC(=O)Oc1ccc(OC(C)=O)c(SCCCCCCl)c1 | -2.59% | – |
| CC(C)OC(=O)c1ccc(N2CCN(c3ccccc3F)CC2)nc1 | -1.86% | – |
| COc1ccc(S(=O)(=O)N2CCOCC2)cc1NC(=O)CN1C(=O)NC2(CCCC2)C1=O | -0.48% | – |
| CCCc1nc2c(=O)n(C)c(=O)[nH]c2n1CCC | 0.862% | – |
| COc1ccc(-c2sc3ccccc3c2C#CCO)cc1 | -1.9% | – |
| CC(C)C1Oc2ccccc2N(CC(=O)NC2CCCCC2)C1=O (configuration not stated) | – | 36.9 µM (active) |
| CC(C)N1CCc2c(sc(NC(=O)CCc3ccccc3)c2C(N)=O)C1 | 4.95% | – |
| NC(=O)c1ccccc1NC(=O)CC12CC3CC(CC(C3)C1)C2 | -1.39% | – |
| CCc1nccn1CCC(=O)N1CCc2c([nH]c3ccccc23)C1CC(C)C (configuration not stated) | -0.387% | – |
| CC1(C)CC(=O)C=C(c2ccc3ccccc3c2)C1 | 0.346% | – |
| OCC[C@@H]1C[C@H](O)[C@@H](O)[C@]2(OCCc3ccccc32)O1 | -0.757% | – |
| Cc1ccc(-n2nc3c(c2NC(=O)c2ccc4c(c2)OCO4)CS(=O)C3)c(C)c1 (configuration not stated) | 2.92% | – |
| COc1ccc(/C(C)=N/N2CCOCC2)c(O)c1 | 1.21% | – |
| Cn1c(SCC(=O)NCCc2ccccc2)ncc(C(=O)Nc2ccc(F)cc2)c1=O | 0.399% | – |

— PubChem BioAssay AID720518 (National Center for Advancing Translational Sciences (NCATS), 2013)
